# Compound activity from PubChem BioAssay.
# KCNQ2 pot: potentiators of rat KCNQ2 potassium channel; Potassium voltage-gated channel subfamily KQT member 2 (Rattus norvegicus), O88943; CHO-K1 KCNQ2, FluxOR thallium flux fluorescence; stronger effect = higher value; B-score at 10 µM; 310,000 compounds, 0.54% hits;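 active means fluorescence ratio B-score at least 3 SD of library B-scores, with initial fluorescence B-score within 3 of them, cut at about 5.3 in these data; same plate scores as AID 2156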;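 further: B-score of peak minus minimum over baseline fluorescence ratio after K+ and Tl+ stimulus; positive B-score means potentiation of KCNQ2 with more thallium influx and brighter signal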
# Target sequence (O88943 whole entry, looked up): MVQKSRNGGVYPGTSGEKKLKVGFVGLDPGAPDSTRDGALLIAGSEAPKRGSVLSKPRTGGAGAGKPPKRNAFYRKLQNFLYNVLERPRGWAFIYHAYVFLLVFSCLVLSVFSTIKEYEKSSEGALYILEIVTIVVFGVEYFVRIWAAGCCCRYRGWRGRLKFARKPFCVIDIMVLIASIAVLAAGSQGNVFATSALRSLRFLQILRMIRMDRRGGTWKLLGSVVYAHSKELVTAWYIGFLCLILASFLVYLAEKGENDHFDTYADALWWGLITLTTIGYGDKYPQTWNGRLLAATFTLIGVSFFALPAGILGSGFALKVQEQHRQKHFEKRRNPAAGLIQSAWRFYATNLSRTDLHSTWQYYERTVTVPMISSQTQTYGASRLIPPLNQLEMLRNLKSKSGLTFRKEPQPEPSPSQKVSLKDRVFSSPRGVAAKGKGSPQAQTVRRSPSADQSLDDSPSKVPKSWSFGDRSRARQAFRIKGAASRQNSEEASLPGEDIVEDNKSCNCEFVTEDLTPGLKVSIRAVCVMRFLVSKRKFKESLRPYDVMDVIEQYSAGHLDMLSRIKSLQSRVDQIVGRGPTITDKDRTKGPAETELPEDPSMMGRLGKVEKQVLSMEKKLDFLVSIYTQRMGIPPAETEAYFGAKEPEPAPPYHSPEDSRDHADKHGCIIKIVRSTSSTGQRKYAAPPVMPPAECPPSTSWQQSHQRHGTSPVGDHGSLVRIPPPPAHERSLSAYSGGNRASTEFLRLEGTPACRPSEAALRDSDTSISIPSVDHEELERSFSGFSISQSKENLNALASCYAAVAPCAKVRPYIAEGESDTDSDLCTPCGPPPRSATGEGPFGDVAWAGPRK
# KCNQ2 inh: rat KCNQ2 potassium channel inhibitors, primary screen, cell-based, CHO-K1, FluxOR thallium flux, B-score | Potassium voltage-gated channel subfamily KQT member 2 (Rattus norvegicus), O88943 | 20 min; stronger effect = lower value | B-score at 10 µM | 310,000 compounds, 1.1% hits | AID 2156, 2009;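 active means fluorescence ratio B-score at most minus 3 library SDs, with starting brightness B-score within 2 library SDs, cut at about -5.5 in these data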
# An asterisk follows results filed as active; i = inactive; nt = not tested or not shown. An excerpt weighted towards active compounds, which were near 1.6% of everything screened.
SMILES,KCNQ2 pot,KCNQ2 inh
O=C(/C=C/c1ccc(Cl)cc1)N1CCN(c2ccccn2)CC1,nt,i
Cc1sc2nc(C(C)C)nc(SCC(=O)N3CCN(C(=O)c4ccco4)CC3)c2c1C,13*,i
NC1=NC(=O)/C(=C/C=C/c2cccs2)S1,1.1,i
COc1cc(/C=C2\C(=O)ON=C2c2ccccc2)cc(Cl)c1O,2.9,i
CCN(CC)CCN(Cc1cc2cc(C)ccc2[nH]c1=O)C(=S)Nc1ccccc1,0.29,i
O=C(Cn1c(=O)n(Cc2ccco2)c(=O)c2c3c(sc21)CCCCC3)c1ccccc1,-5.7,-5.7*
CC(C)c1ccc(NC(=S)N2CCN(S(=O)(=O)c3ccccc3)CC2)cc1,nt,i
Cc1ccc(-n2nc3c(=O)n(CCCC(=O)N4CCC(C(N)=O)CC4)nc(C)c3c2C)cc1,nt,i
Cc1nnsc1-c1c(C(=O)N2CCOCC2)c(C)nn1-c1ccc(Cl)cc1,nt,i
CCN1CCc2nc3ccccc3c(C(=O)Nc3ccc(NC(C)=O)cc3)c2C1,0.89,i
C/C(=N\NC(=O)C1CC1)c1ccc(N2CCOCC2)cc1,0.08,i
CC(C)Cc1csc(NC(=O)c2ccc(Cl)cc2)c1C(=O)O,5.6*,i
CC(NC(=O)c1ccccc1)C(=O)NC1=NCCS1 (centres undefined),0.56,i
COc1ccc(C)cc1NC(=O)C(Sc1nnc(Nc2ccccc2F)s1)c1ccccc1 (centres undefined),-6.3,-6.3*
OC(CNCc1ccc(F)cc1)(c1ccc(F)cc1)c1ccc(F)cc1,nt,i
CC(C)(C)c1ccc(NC(=O)c2c(F)cccc2Cl)cc1,nt,i
CCN1CCN(Cc2ccc(NC(=O)c3cc(NC(=O)C(=O)c4c[nH]c5ccccc45)cc(OC)c3)cc2C(F)(F)F)CC1,nt,i
CCc1ccc(NC(=O)Cc2ccc(NC3=NC4CS(=O)(=O)CC4S3)cc2)cc1 (centres undefined),nt,i
CCCCOC(=O)n1c(=S)oc2cc(Cl)ccc21,1.9,i
Cc1nc2c(c(=O)n1CCC1=CCCCC1)c1nc3ccccc3nc1n2/N=C/c1ccccc1,-5.7,-5.7*
CCOC(=O)c1cc(-c2ccco2)nc2c1c(C)nn2-c1ccccc1,-6,-6*
Cc1ccc(O)c(NC(=O)CCC2CCCCC2)c1,0.28,i
COCCn1c(SCC(=O)N(C)c2c(N)n(Cc3ccccc3)c(=O)[nH]c2=O)nnc1-c1cccc(C)c1,0.01,i
CCOC(=O)N1CCN(c2nc(-c3ccccc3)c3cc(C)ccc3n2)CC1,nt,i
O=C(NCCO)c1cc(-c2cc(C(=O)NCCO)c3ccccc3n2)nc2ccccc12,nt,i
SMILES,KCNQ2 pot,KCNQ2 inh
COc1ccc(C)cc1NC(=O)C(=O)NNC(=O)COc1ccc(Cl)cc1,11*,i
COc1ccccc1C1CN(c2ccc(F)cc2F)N=C1c1cccs1 (centres undefined),-7.8,-7.8*
O=C(/C=C/c1cccnc1)c1ccc(O)cc1,nt,i
Cc1ccc(OCC(=O)NCCNC(=O)c2ccc(C)nc2)cc1,0.95,i
O=C1CCCCN1CC(=O)N1CCCC(Nc2ccc(F)cc2)C1 (centres undefined),nt,i
COc1ccccc1N1CCN(C(=O)C(Sc2ccccc2)c2ccccc2)CC1 (centres undefined),-5.7,-5.7*
CCC(C)(C)NC(=O)C(c1ccccn1)N(C(=O)c1csnn1)c1ccc(C)cc1 (centres undefined),0.92,i
CC(NC(=O)C1CCC(CNS(=O)(=O)c2ccccc2)CC1)c1ccccc1 (centres undefined),2.9,i
COc1cc(NC(=O)c2ccnnc2)cc(C(=O)Nc2cccc(C(F)(F)F)c2)c1,-5.8,-5.8*
COC(=O)c1c(NS(C)(=O)=O)sc2c1CCCC2,0.04,i
Cc1cc(C)n(-c2nc(-n3nc(C)cc3C)c3c4c(sc3n2)COC(C)(C)C4)n1,-8,-8*
Cc1ccc(CNC(=O)CNC(=O)[C@@H]2Cc3ccccc3CN2C(=O)OC(C)(C)C)cc1,1.1,i
c1ccc(Oc2cccc(OCCCCSc3ncccn3)c2)cc1,-6.2,-6.2*
COc1ccc(CNC(=O)C2CCCN(Cc3nc(-c4cccc(C)c4)oc3C)C2)cc1 (centres undefined),-6.4,-6.4*
O=C(C(Cc1ccccc1)n1cccc1)N1CCN(c2ccccc2)CC1 (centres undefined),nt,i
Cc1ccc(C)c(CSC2=NCCN2S(=O)(=O)c2ccccc2)c1,-6.3,-6.3*
Cc1cc(S(=O)(=O)c2ccc([N+](=O)[O-])cn2)ccc1Br,nt,i
Cc1ccc(S(=O)(=O)N2CCOCC2)cc1C(=O)NC1CCSc2ccccc21 (centres undefined),nt,i
N#CCCN/N=C(/Cc1nc2ccccc2[nH]1)c1cccc(Cl)c1,-6,-6*
CS(=O)(=O)N(CC(=O)NCc1ccccc1)Cc1ccc(Cl)cc1,nt,i
COC(=O)c1ccc(NC(=S)NC2CCCCC2)cc1,nt,i
COc1cc2ccc(=O)oc2c(CC=C(C)C)c1OC,0.11,i
C=CCn1c(NS(=O)(=O)c2ccccc2)c(S(=O)(=O)c2ccc(C)cc2)c2nc3ccccc3nc21,nt,i
CC(C)(C)C(=O)Nc1ccc(Cc2ccncc2)cc1,nt,i
CC(NC(=O)Nc1ccc(Cl)cc1)c1ccccc1 (centres undefined),nt,i
SMILES,KCNQ2 pot,KCNQ2 inh
COc1cccc(N2CCN(C(C)C(=O)NC34CC5CC(CC(C5)C3)C4)CC2)c1 (centres undefined),nt,i
Cc1ccc2c(C)c(C(=O)N3CCC(O)(c4ccccc4)CC3)oc2c1C,-5.9,-5.9*
CCn1cc(C(=O)Nc2sc(C)c(C)c2C(=O)OC)cn1,0.37,i
CN(Cc1ccccc1)S(=O)(=O)CCNC(=O)c1ccc2c(c1)OCO2,nt,i
O=C1c2cccc(OCc3ccc(F)cc3)c2CCN1Cc1ccccc1,-6.5,-6.5*
CCN(CC)CCNC(=O)C1(O)c2cc(Br)ccc2NC(=O)N1c1c(F)cccc1F (centres undefined),0.05,i
COC(=O)c1c(-c2c(Cl)cccc2Cl)noc1NC(=O)NN1CCOCC1,nt,i
Clc1ccc(CSc2snnc2-c2ccccc2)cc1,nt,i
O=C1c2cccc3c([N+](=O)[O-])ccc(c23)C(=O)N1c1ccc(Cl)cn1,-7,-7*
Cc1[nH]c(C)c(S(=O)(=O)N(Cc2ccccc2)C(C)C)c1C(=O)N1CCCC1,0.88,i
Cc1ccc(C(c2nnnn2C(C)(C)C)N(Cc2ccco2)Cc2cccs2)cc1 (centres undefined),-6.2,-6.2*
O=C1OC(c2ccccc2)=NC12CC2c1ccc(Cl)cc1 (centres undefined),nt,i
CCCCNc1c(-c2ccc(SC(C)CC)cc2)nc2ccccn12 (centres undefined),-7.1,-7.1*
O=C(Cc1ccccc1)Nc1cc(Cl)ccc1Sc1ccccc1,nt,i
Cc1ccc(N2CC(C(=O)N3CCCCC3)CC2=O)cc1C (centres undefined),nt,i
COc1ccc(/C=N/Nc2ccc([N+](=O)[O-])cc2)cc1O,0.16,i
CC(=O)c1ccc(S(=O)(=O)N2CCC(NC(=O)c3ccccc3)CC2)cc1,0.16,i
COc1cc(CNCCc2c[nH]c3ccccc23)ccc1OCc1ccc(F)cc1,-7.2,-7.2*
CCOC(=O)c1cc2c(=O)n3ccccc3nc2n(Cc2ccco2)c1=NC(=O)c1cccnc1,-7.1,-7.1*
O=C(N1CCOCC1)N1c2ccccc2Sc2ccccc21,nt,i
O=c1c2ccccc2nc(SCc2cc(F)cc3c2OCOC3)n1Cc1ccco1,-8,-8*
COc1ccc(N2CCN(C(=O)c3oc4ccccc4c3NC(=O)Cc3ccc(OC)c(OC)c3)CC2)cc1,nt,i
